Reference: article PMC4242493, “Sequence specificity incompletely defines the genome-wide occupancy of Myc”
Whole data set: some 33,000 sequences, median “normalized occupancy” near 0.075, cut for the highest 2% near 0.095. The entries come from a sample that favours the highest values as a whole.

These sequences were tested against MaxL homodimer (Homo sapiens, UniProt P61244 1-160) (assay: universal protein-binding microarray (PBM); PBS-based mixture, 10 nM His-tagged protein dimer, 2% milk, 200 ng/uL BSA, 50 ng/uL salmon testes DNA, 0.02% TX-100; detection with Alexa 488 anti-His antibody;; high values mean tight binding). Conditions: protein: recombinant; tags: C-terminal His-tag (pET21a); chain copies: 2; dsDNA, one strand shown.
Chain of MaxL homodimer (P61244 whole entry): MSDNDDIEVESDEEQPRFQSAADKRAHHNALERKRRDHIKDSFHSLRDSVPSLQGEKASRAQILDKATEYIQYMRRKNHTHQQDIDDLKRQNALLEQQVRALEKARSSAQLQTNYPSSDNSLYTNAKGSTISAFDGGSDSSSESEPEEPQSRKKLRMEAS
In short: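 Agilent 4 x 44 K arrays carrying the 'all 10-mer' universal design were incubated with His-tagged protein dimer at 10 nM. Protein that bound was tagged using fluorophore-conjugated anti-His antibody at 10 ng/μL, and a GenePix 4400A scanned the arrays to give an intensity for every 8-mer. Each binding occupancy value expresses an intensity relative to the top-ranked intensity.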

Sequence	binding signal [normalized occupancy]
CTACGCCA	0.0777
GAATGCCC	0.0765
GCGTGACA	0.103
CTGGTCGC	0.0732
CCACCTTC	0.0757
ACAACACA	0.0849
CACCTGGA	0.0905
ATGCCCTG	0.0757
AACAGCAT	0.087
CAATTATG	0.0802
TATGAGGA	0.0851
AGTTGCAT	0.0779
CAACCCAC	0.082
CGTGCTCC	0.085
CCGTGACG	0.0782
ACGCATTC	0.0764
ACTTGTAC	0.0751
TACGCGTA	0.0797
ATCCACGG	0.0796
CAGCACGC	0.0982
ATATCTCC	0.0807
CACGAGGC	0.134
AAAGTGGT	0.0721
AAGCATTA	0.082
CTAATGTA	0.078

Sequence	binding signal [normalized occupancy]
CAGCGTGG	0.129
ACCCATGA	0.0882
TAATGCTA	0.0758
GCATAAAA	0.0781
TATGCTGA	0.0773
CGTGGTTC	0.0858
CACACGTA	0.0925
TCGTGGCA	0.0869
AGGCACGC	0.0914
CACCTGAC	0.0973
CTTGTCAC	0.0759
AGGTGGAC	0.0775
CTCAAGTC	0.0771
ATGCTCCA	0.0829
AAGCACGG	0.0779
ACCACACT	0.0849
CATCCACA	0.0859
ATGCGTTG	0.0816
CAAACGTA	0.0729
CGACGCTA	0.0724
ACCGCATC	0.0749
GATGTGGA	0.0847
AACCTACT	0.074
CGGCATGA	0.0962
CTACTGTC	0.0719

Sequence	binding signal [normalized occupancy]
AAAGAGGA	0.0738
CACATGGC	0.199
GATGCGAC	0.0759
ATCATGCG	0.105
CTTTTGGA	0.0744
ACGTGCAC	0.113
AGCGTGAC	0.101
GCACGCTA	0.101
ACACTCTG	0.0741
GGGGGCAC	0.0775
GCACGAAA	0.078
AACGCTTC	0.0768
ATAGTCAG	0.0801
ACGTGAGT	0.0893
GAGCGTGA	0.0923
ACCATGGT	0.0862
CAAATGCG	0.0791
AATCTAAA	0.0727
GCGTGTAC	0.1
TACATGCA	0.0895
CAAGCATC	0.0744
CCACGAGC	0.0889
CTTCGTGC	0.0757
CCTAGATA	0.0756
CATATGAA	0.088

Sequence	binding signal [normalized occupancy]
ACATTTTC	0.0796
GGGTGCTA	0.0789
CGCGCGCA	0.075
AAGTGATC	0.0794
AGGTTCTA	0.0755
GCATGCAA	0.0988
CCGGTGAG	0.0746
CTGTGGCA	0.0739
AATAAGTA	0.0754
ACGCATAG	0.0818
AAGCTACG	0.0726
CAAGCATG	0.105
AGTTTTTG	0.0729
AACCACGA	0.0902
CAATTTGG	0.0724
CATGACGG	0.0797
ACCATAAG	0.0853
AACGTTAC	0.0772
CCACCTGG	0.105
AGTCGTGA	0.0749
AACATGAG	0.0999
CGTGTATA	0.0906
CACATGGA	0.162
AAGGCATG	0.0988
AACATCTG	0.0767

Sequence	binding signal [normalized occupancy]
TGTTACAA	0.0777
ACAACGTA	0.077
CCACACGG	0.0835
AAAAAGCA	0.078
CATGACCA	0.0957
AACACTAC	0.0726
CCTAAGGA	0.0757
TAAGAGTA	0.0797
ACCTGCGT	0.0757
CGATGATA	0.0772
AGCGCATC	0.0737
CACCACGG	0.0774
CCGTGCAC	0.0816
ATGTGCGA	0.0863
CGTCACTC	0.074
ATGCCCGG	0.0744
CACGTTAC	0.115
AATGCTGG	0.0789
AGCACGAT	0.0857
CCTTGCGA	0.0752
ATGAGCCC	0.0757
CATATGTA	0.0972
GTCGTGGA	0.0856
AGCATGGG	0.106
CGCTCTAA	0.0739

Sequence	binding signal [normalized occupancy]
ACTGACGA	0.0719
GAGCGTGC	0.0887
CGTGCTAA	0.0881
CTCATGGC	0.0965
ACTTACAA	0.0743
ATGCGTGG	0.106
AACGTGAG	0.0854
AGGTGATG	0.0834
GCTACCAA	0.0737
GGTCTTGA	0.0779
ACGTGTCC	0.0932
AATCACGT	0.099
CAGATGGG	0.0837
GCACACAC	0.0907
GCCATGGC	0.0823
ATCACGCC	0.0864
CAAGGGAA	0.0781
ACCGTGAT	0.0871
AGGTGTTG	0.0828
CGCGCGCC	0.0783
CGGCAGCC	0.0724
CATGTATC	0.0975
AGACATGG	0.0832
ACACGTAT	0.0833
CAGCATCG	0.0732

Sequence	binding signal [normalized occupancy]
AATACACG	0.0912
GGCTATCA	0.0738
ATTGATTG	0.0769
ACTGTGAT	0.0734
GACACTTA	0.0771
ACGTGAGG	0.0969
CAACGTGA	0.118
ACATGGTA	0.104
CTTCATGC	0.0794
CGTGTGGC	0.0953
AGCACGCG	0.156
TACGTGAA	0.0794
TAGACCTA	0.0731
ATAGCGCC	0.0747
AACACATA	0.0823
AAATAGTT	0.0744
AGAAACCC	0.0744
ACATTGAA	0.0824
ACATGGGC	0.0848
AGGGTCAC	0.0776
AAACCTTA	0.0742
CCATGCTC	0.0989
